In the library only some 3.6% were active in any assay of this set; here they are far more common.
pS6 MEF inh = Acumen qHTS Assay for Inhibitors of the mTORC1 Signaling Pathway in MEF (Tsc2-/-, p53-/-) Cells: Sytravon; Tsc2-/- p53-/- MEF, phospho-rpS6 immunofluorescence/PI, 24 h; Potency, µM (top dose mostly 38.3 µM), most hits filed as inhibitors; hit rate 0.78% among 44,000; further: nearly all actives have a fitted effect of over 50% in size
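Tsc2-/-, p53-/- MEFs (empty-vector stable line) in DMEM + 10% FBS were treated with compounds 24 h at 37 degree Celsius, fixed, and immunostained for phospho-rpS6 (Alexa-488) with propidium iodide counterstain. Laser-scanning cytometry gave % positive cells, normalized against 7.5 nM rapamycin and DMSO.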
NTMT1 inhibitor = Primary qHTS for Inhibitors of N-terminal methyltransferase 1 (NTMT1): MTaseGlo Assay; hit rate 2.5% among 59,000; NTMT1 MTase-Glo SAH luminescence, purified enzyme; Potency, µM (top dose mostly 114 µM), most hits filed as inhibitors; N-terminal Xaa-Pro-Lys N-methyltransferase 1 (Homo sapiens), Q9BV86; further: nearly all actives have a fitted effect of over 65% in size
Target sequence (Q9BV86 whole entry, looked up): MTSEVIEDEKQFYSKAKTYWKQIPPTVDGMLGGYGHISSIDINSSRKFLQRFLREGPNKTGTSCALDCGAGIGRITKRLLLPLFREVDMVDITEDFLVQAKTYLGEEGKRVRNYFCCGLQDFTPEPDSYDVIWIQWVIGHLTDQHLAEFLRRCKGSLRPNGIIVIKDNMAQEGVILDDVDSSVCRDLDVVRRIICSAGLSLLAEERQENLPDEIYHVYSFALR
S16 viability = Cell viability qHTS assay in S16 Pmp22-F2sN cells; S16 Pmp22-F2sN Schwann cells viability, CellTiter-Glo, 24 h; Potency, µM (series often up to 57.5 µM), usual class: cytotoxic; hit rate 0.48% among 43,000; further: nearly all actives have a fitted effect of over 65% in size
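Luminescence from CellTiter-Glo, read by CCD camera after a 15 min room-temperature incubation, served as the viability signal. Reporter Schwann cells (S16 Pmp22-F2sN) had been treated with pin-transferred compounds for 24 h at 37C.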
GALC G270D act = A Novel Cell-Based Assay to Identify Small Molecules for B -Galactocerebrosidase | P54803 | 145M-Twi-hGALC-G270D cells, HMU-beta-Gal fluorescence, 48 h | Potency, µM (top dose mostly 57.5 µM), actives largely listed as activators | hit rate 0.1% among 45,000 | AID 1159614, 2016; further: nearly all actives have a fitted effect of over 65% in size
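qHTS, 1536-well; 145M-Twi-hGALC-G270D cells (WT line also made) in DMEM/F12 + 10% FBS; compound incubation on live cells; HMU-β-gal 0.1 mM final, pH 5.2, NaTC; carbonate stop; fluorescence increase = enhanced residual activity.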
PMP22 txn = Cell-based coincidence reporter assay to measure PMP22 gene transcription in S16 Pmp22-F2sN cells - Primary screen | S16 Pmp22-F2sN Schwann cells (luciferase reporters placed in the Pmp22 gene), FLuc/NLuc coincidence luminescence, 24 h | Potency, µM (series often up to 57.5 µM), actives largely listed as inhibitors | hit rate 2% among 43,000; active means clear falling dose curves in both reporters; inconclusive means both reporters move, but less clearly or upward; inactive means either reporter flat; the % is the NLuc reporter signal
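Luminescent read-out of sequential FLuc and NLuc signals from a reporter embedded in the Pmp22 3' UTR of S16 Schwann cells, taken after 24 h compound exposure at 37C; compounds reducing both signals score as inhibitors of expression.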
SKOV3 invasion = Primary qHTS assay for Inhibitors of ovarian cancer metastasis using an organotypic tumor microenvironment (TME) model. SKOV3ip1-GFP adhesion/invasion on 3D omental model, fluorescence. Potency, µM (top dose mostly 45.8 µM), usual class: inhibitors. hit rate 0.1% among 46,000; further: nearly all actives have a fitted effect of over 65% in size
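qHTS, 4-pt dose (0.36-46 umol/L); SKOV3ip1-GFP, 1,200 cells/well, no FBS; primary omental fibroblast/mesothelial co-culture 48 h pre-grown; 2 h RT + 16 h 37 C; PBS wash, 4% PFA; GFP count 488/509 nm.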
Numbers stand for hits; . = inactive; ? = inconclusive; / = not tested or not shown; ! = not confirmed by another sample; [ ] = dose if it differs, or a comment. Unless noted, the call rests on the fitted dose curve; in most records, active means well fitted curve in the direction sought with a large enough effect; inconclusive means small, poorly fitted or top-dose-only effect, or another doubt; inactive means no such curve, though single readings can be large; an effect the other way counts as inactive or inconclusive.

SMILES	pS6 MEF inh	NTMT1 inhibitor	S16 viability	GALC G270D act	PMP22 txn	SKOV3 invasion
Cc1sc2c(c1C)C(c1ccc(Cl)cc1)=N[C@@H](CC(=O)Nc1ccc(OCCOCCOCCOCCNc3cccc4c3C(=O)N(C3CCC(=O)NC3=O)C4=O)cc1)c1nnc(C)n1-2 (stereo not given in full)	/	.	/	/	/	/
CCC(=O)NC(c1ccco1)c1cc([N+](=O)[O-])c2cccnc2c1O (stereo not given)	/	.	/	/	/	/
CC(C)c1ccc(Cn2ccc3c4c(N)nc(NC5CC5)nc4ccc32)cc1	/	25µM!	/	/	/	?
CCN1CCN(Cc2ccc(NC(=O)c3ccc(C)c(Oc4ccnc5[nH]ccc45)c3)cc2C(F)(F)F)CC1	/	.	/	/	/	/
CC(C)Oc1cc(Nc2nc(N[C@@H](C)c3ccc(F)cn3)ncc2Cl)[nH]n1	/	.	/	/	/	?
COc1ccc(/C=C/C(=O)Nc2ccc(Cl)c(Cl)c2)cc1	.	.	.	.	?	.
CCN1/C(=C/C=C/c2sc3ccccc3[n+]2CC)Sc2ccccc21	/	18µM	/	.	/	/
CCC(=O)NC(c1cccs1)c1cc([N+](=O)[O-])c2cccnc2c1OC (stereo not given)	/	50µM!	/	/	/	/
COc1ccc(-c2c(C)c3ccc(O)c(CN4CCCCC4)c3oc2=O)cc1OC	.	.	.	.	.	.
COc1ccccc1N1CCN(S(=O)(=O)c2ccc(-c3ccno3)cc2OC)CC1	.	89µM	?	.	.	.
Cc1ccc(CN2CCC(CNc3ncnc4onc(-c5ccc(F)cc5)c34)CC2)cc1	?	79µM	.	.	?	.
C=C1C(=O)O[C@@H]2C=C(COC(C)=O)CC/C=C(\CO)CC[C@@H]12	/	.	/	/	/	/
Cc1ccc(Nc2ncnc3c2cnn3-c2ccccc2)c(C)c1	.	11µM	.	.	?	.
COc1ccc(-c2[nH]nc3nc(-c4cc(OC)c(OC)c(OC)c4)cc(C(=O)O)c23)cc1	16µM	.	.	.	.	.
CC(C)(C)c1ccc(S(=O)(=O)N2CCC(c3ccncc3)CC2)cc1	18.5µM	.	?	.	?	.
O=C(Nc1cccc(Nc2cc(Nc3cccc(C(F)(F)F)c3)ncn2)c1)C1CC1	/	10µM	/	/	/	/
Cc1cccc(Nc2nc(Nc3cccc(C)c3)nc(N3CCOCC3)n2)c1	1.2µM	.	.	.	?	.
COCCCNC(=O)c1ccc(-n2c(-c3ccccc3)cc3c2CCCC3)cc1	.	.	.	.	?	.
COC(=O)c1ccc(=O)c2nc3/c(=C/O)c(O)cc(=O)c3[nH]c12	/	35µM	/	/	/	/
CCc1ccc(C2CC(=O)c3c([nH]c(C(=O)OCCOc4ccccc4)c3C)C2)cc1 (stereo not given)	5.2µM	.	?	.	15µM	?
COc1cc(N2CCN(C)CC2)ccc1Nc1nccc(-c2cn(C)c3cnccc23)n1	/	.	/	/	/	/

Screens from PubChem.
